Here are results for 13 compounds from PubChem BioAssay (EPA / NIEHS).

Calls of active or inactive are those of the source. How the source made its calls: active means hit-call score of the fitted dose curve at least 0.9, where 1 is the maximum; inactive means score below 0.9.

Conditions in all cases: mRNA level, 48 h; actives raise or lower the signal
Read-out in assay [1]: DNA damage-inducible transcript 3 (DDIT3), DDIT3 (gene 1649)
The experiment in a line: LTEA_HepaRG_DDIT3: Life Technologies and Expression Analysis (LTEA) Assay for DNA damage-inducible transcript 3 (DDIT3) using HepaRG (AID 2283488). The gist of the method: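 HepaRG cells, 48 h after plating, exposed 48 h in serum-free induction medium to 8 half-log concentrations up to 100 uM in 0.5% DMSO, in duplicate. DDIT3 mRNA measured by TaqMan qRT-PCR, normalized to ACTB, GAPDH and POLR2A. Fitted bidirectionally against DMSO.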

Read-out in assay [2]: Pro-epidermal growth factor (Homo sapiens) (UniProt P01133)
Description: LTEA_HepaRG_EGF: Life Technologies and Expression Analysis (LTEA) Assay for Epidermal growth factor (EGF) using HepaRG (AID 2283489). The gist of the method: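 HepaRG, 48 h dosing, 100 uM top, half-log x8, 0.5% DMSO. Readout: TaqMan qRT-PCR (Fluidigm array), housekeeping-normalized. Gain or loss of signal fit vs DMSO.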

Read-out in assay [3]: Early growth response protein 1 (EGR1) transcription factor, EGR1 (gene 1958)
Description: LTEA_HepaRG_EGR1: Life Technologies and Expression Analysis (LTEA) Assay for Early growth response protein 1 (EGR1) transcription factor using HepaRG (AID 2283490). The gist of the method:
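Read-out is EGR1 mRNA level by qRT-PCR, normalized to three housekeeping genes and analysed for gain or loss of signal against 0.5% DMSO. Source cells: human HepaRG, treated 48 h at up to 100 uM in half-log dilutions.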

Read-out in assay [4]: Ezrin (EZR), EZR (gene 7430)
Description: LTEA_HepaRG_EZR: Life Technologies and Expression Analysis (LTEA) Assay for Ezrin (EZR) using HepaRG (AID 2283491). The gist of the method:
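EZR transcript levels came from Fluidigm qRT-PCR and were normalized to three housekeeping genes after 48 h chemical exposure of HepaRG cells. Dosing used an 8-point half-log series with a 100 uM top concentration in 0.5% DMSO, tested in duplicate; both directions were fitted versus vehicle.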

Read-out in assay [5]: Cytochrome P450 3A7 (Homo sapiens) (UniProt P24462)
Description: LTEA_HepaRG_CYP3A7: Life Technologies and Expression Analysis (LTEA) Assay for CYP3A7 using HepaRG (AID 2283492). The gist of the method: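 Human HepaRG liver cells, 48 h post-plating, switched to serum-free induction medium and exposed in duplicate for 48 h. Dosing: 100 uM top, half-log dilutions, 8 points, 0.5% DMSO vehicle. Read-out: CYP3A7 mRNA, gain or loss fitted against DMSO baseline.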

Read-out in assay [6]: CYP3A5 (gene 1577)
The experiment in a line: LTEA_HepaRG_CYP3A5: Life Technologies and Expression Analysis (LTEA) Assay for CYP3A5 using HepaRG (AID 2283493). The method, boiled down: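 HepaRG cells, plated 48 h then in serum-free induction medium, dosed in duplicate for 48 h with eight half-log concentrations up to 100 uM in 0.5% DMSO. Gene mRNA by Fluidigm TaqMan qRT-PCR, normalized to ACTB, GAPDH, POLR2A.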

Read-out in assay [7]: Fatty Acid-Binding Protein 1 (FABP1), FABP1 (gene 2168)
The experiment in a line: LTEA_HepaRG_FABP1: Life Technologies and Expression Analysis (LTEA) Assay for Fatty Acid-Binding Protein 1 (FABP1) using HepaRG (AID 2283494). The method, boiled down: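 HepaRG, 48 h post-plating switched to serum-free induction medium, then dosed 48 h (duplicate, 8 pts, ≤100 uM, 0.5% DMSO). RNA → Fluidigm TaqMan qRT-PCR, FABP1 normed to ACTB/GAPDH/POLR2A. Bidirectional curve fit vs DMSO.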

Read-out in assay [8]: Cytochrome P450 4A22 (Homo sapiens) (UniProt Q5TCH4)
The experiment in a line: LTEA_HepaRG_CYP4A22: Life Technologies and Expression Analysis (LTEA) Assay for Cytochrome P450 4A22 (CYP4A22) using HepaRG (AID 2283495). The method, boiled down: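 Readout is CYP4A22 transcript induction or loss, quantified by qRT-PCR and normalized to ACTB, GAPDH and POLR2A. Human HepaRG cells receive test chemicals for 48 h at eight half-log concentrations from 100 uM in 0.5% DMSO.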

Read-out in assay [9]: Cytochrome P450 7A1 (Homo sapiens) (UniProt P22680)
The experiment in a line: LTEA_HepaRG_CYP7A1: Life Technologies and Expression Analysis (LTEA) Assay for Cytochrome P450 7A1 (CYP7A1) using HepaRG (AID 2283496). The method, boiled down:
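HepaRG cells plated 48 h, then switched to serum-free induction medium and exposed in duplicate for 48 h to 8-point half-log series from 100 uM in 0.5% DMSO. CYP7A1 mRNA by qRT-PCR (TaqMan), normalized to ACTB/GAPDH/POLR2A; bidirectional fit versus DMSO.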

Read-out in assay [10]: Glutathione S-Transferase (GSTA2), GSTA2 (gene 2939)
The experiment in a line: LTEA_HepaRG_GSTA2: Life Technologies and Expression Analysis (LTEA) Assay for Glutathione S-Transferase (GSTA2) using HepaRG (AID 2283497). The gist of the method:
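HepaRG, 48 h dosing, 8-pt half-log CRC from 100 uM, 0.5% DMSO vehicle, n=2; RNA → Fluidigm TaqMan qRT-PCR; GSTA2 vs ACTB/GAPDH/POLR2A; gain/loss fit vs DMSO.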

Cytochrome P450 3A7 (Homo sapiens), sequence (P24462 whole entry, looked up): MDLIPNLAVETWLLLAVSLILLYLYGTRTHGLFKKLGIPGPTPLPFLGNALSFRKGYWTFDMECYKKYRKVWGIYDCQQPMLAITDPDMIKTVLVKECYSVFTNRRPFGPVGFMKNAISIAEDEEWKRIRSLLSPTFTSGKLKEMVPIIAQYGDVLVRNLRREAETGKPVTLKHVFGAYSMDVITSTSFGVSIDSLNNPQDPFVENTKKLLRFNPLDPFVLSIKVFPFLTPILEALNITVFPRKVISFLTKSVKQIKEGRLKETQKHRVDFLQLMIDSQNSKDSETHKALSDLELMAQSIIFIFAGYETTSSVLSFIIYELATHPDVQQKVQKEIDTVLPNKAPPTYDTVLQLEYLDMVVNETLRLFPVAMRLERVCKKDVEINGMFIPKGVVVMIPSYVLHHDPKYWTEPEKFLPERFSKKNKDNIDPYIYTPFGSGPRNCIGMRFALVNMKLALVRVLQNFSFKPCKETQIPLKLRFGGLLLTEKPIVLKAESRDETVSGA

As to `Fc1ccc(Oc2ccnc3cc(Cl)cc(Cl)c23)cc1`, the AC50 in assay [1] is 65.1 µM (active); in assay [2], 32.8 µM (active); in assay [5], 79.4 µM (active); in assay [7], 87 µM (active); in assay [8], 82.6 µM (active); in assay [9] it was 90.5 µM (active). In addition, the AC50 in assay [10] is 83.6 µM (active). Besides, the outcome in [3], in assay [4] and in assay [6] was inactive.
Turning to `COC(=O)N(OC)c1ccccc1COc1ccn(-c2ccc(Cl)cc2)n1`, the half-maximal activity concentration (AC50) is 60.9 µM (active) in [1]; 12.1 µM (active) in [2]; 74 µM (active) in assay [5]; 87 µM (active) in [6]; 80.4 µM (active) in [7]; 15.8 µM (active) in [8]. Besides, the AC50 in [9] is 71.9 µM (active); in [10], 78.7 µM (active). Besides, the call in [3] and in [4] was inactive.
In the case of `CCCCNC(=O)n1c(NC(=O)OC)nc2ccccc21`, the call in assay [1], in [2], in assay [3], in [4], in assay [5] and in assay [6] was inactive. In addition, the compound was called inactive in assay [7], in [8], in assay [9] and in [10].
As to `CC(C)Oc1cc(-n2nc(C(C)(C)C)oc2=O)c(Cl)cc1Cl`, the AC50 in assay [1] is 77.7 µM (active); in assay [7] it was 19.4 µM (active); in assay [8], 50 µM (active); in assay [9], 33.3 µM (active); in assay [10], 80.8 µM (active). Further, the outcome in assay [2], in assay [3], in assay [4], in assay [5] and in [6] was inactive.
As to `COc1cnc(OC)n2nc(NS(=O)(=O)c3c(OCC(F)F)cccc3C(F)(F)F)nc12`, the call in [1], in assay [2], in [3], in assay [4], in [5] and in assay [6] was inactive. The result in assay [7] and in [10] was inactive. The concentration at half-maximal activity (AC50) in assay [8] was 9.46 µM (active); in assay [9] it was 26.2 µM (active).
As for `Cc1ccc(-c2c(Cl)nc(C#N)n2S(=O)(=O)N(C)C)cc1`, the AC50 in [1] is 21.7 µM (active); in assay [5], 83.5 µM (active); in assay [7], 4.76 µM (active); in [8], 73.9 µM (active); in [9], 10 µM (active); in assay [10], 9.43 µM (active). For the same compound, the compound was classed as inactive in assay [2], in [3], in assay [4] and in assay [6].
Consider `COP(=S)(OC)Oc1nc(Cl)c(Cl)cc1Cl`, for which the result in [1], in assay [2], in assay [3], in assay [4], in [5] and in assay [6] was inactive. Moreover, the outcome in [7], in [8], in assay [9] and in assay [10] was inactive.
For the compound `COC(=O)C=C(C)OP(=O)(OC)OC`, the call in assay [1], in assay [2], in assay [4], in [5], in assay [6] and in [7] was inactive. In addition, the call in assay [8] and in [10] was inactive. For the same compound, the results for the AC50 in assay [3] and in assay [9] were 50 µM (active) and 14.7 µM (active), respectively.
Turning to `COc1ccc(C(c2ccc(OC)cc2)C(Cl)(Cl)Cl)cc1`, the AC50 was 75 µM (active) in assay [1]; 73 µM (active) in assay [3]; 79.8 µM (active) in assay [4]; 65.4 µM (active) in [7]; 71.9 µM (active) in [8]; 40.2 µM (active) in assay [9]. Moreover, the AC50 in assay [10] was 90.3 µM (active). Further, the compound was classed as inactive in assay [2], in assay [5] and in assay [6].
Consider `CON(C)C(=O)Nc1ccc(Cl)c(Cl)c1`, for which the outcome in assay [1], in [2], in [3], in assay [4], in assay [5] and in assay [6] was inactive. For the same compound, the AC50 in assay [7] is 37.6 µM (active); in assay [8], 84.4 µM (active); in [9], 16.8 µM (active); in [10], 50 µM (active).
`CCOC(=O)CC(SP(=S)(OC)OC)C(=O)OCC` (stereo not given): the result in assay [1], in assay [2], in assay [3], in assay [4], in [5] and in [6] was inactive. Moreover, the outcome in assay [7], in [8], in assay [9] and in [10] was inactive.
For `COP(N)(=O)SC` (stereo not given), the call in assay [1], in assay [2], in assay [3], in assay [4], in assay [5] and in [6] was inactive. Also, the result in [7], in assay [8], in assay [9] and in assay [10] was inactive.
Take `CCOP(=S)(OCC)SCn1c(=O)oc2cc(Cl)ccc21`: the compound was classed as inactive in assay [1], in assay [2], in assay [3], in assay [4], in [5] and in [6]. Besides, the call in [7], in assay [8], in assay [9] and in assay [10] was inactive.

What is called AC50 is the concentration at which the activity in the assay is half-maximal.
